Results taken from the supplement of paper PMC3545927.
The other results are listed elsewhere or left out. How many sequences the whole screen found active is unknown.

B1: HC117 (peptide)
chain: CAVVCCYMSYAGNASASA
B2: HC881 (peptide)
chain: CAMTGYTGDFAGNASASA
B3: FS-1745 (peptide)
chain: CARLRRSLKPAGNASASA
B4: FS-2984 (peptide)
chain: CARLARNVKEAGNASASA
B5: FS-2115 (peptide)
chain: CAVTKRSLSPAGNASASA
B6: FS-3144 (peptide)
chain: CAVTKRDVLDAGNASASA
B7: HC489 (peptide)
chain: CARDRSELSPAGNASASA
B8: FS-1401 (peptide)
chain: CARPARFLRHAGNASASA
B9: FS-2051 (peptide)
chain: CARPARFLDSAGNASASA
B10: FS-2983 (peptide)
chain: CARLARGEDEAGNASASA
B11: FS-2574 (peptide)
chain: CARLRRGGDPAGNASASA
B12: FS-1744 (peptide)
chain: CARLRRGQCPAGNASASA
B13: HC842 (peptide)
chain: CAEEVALSTTAGNASASA
B14: HC1976 (peptide)
chain: CAEGTTPCSGAGNASASA
B15: HC2512 (peptide)
chain: CASTECSAHLAGNASASA
B16: HC129 (peptide)
chain: CAEVVHSTWVAGNASASA
B17: HC383 (peptide)
chain: CAHKFNSSGCAGNASASA
B18: FS-1746 (peptide)
chain: CARLRRVKTAAGNASASA
B19: FS-1607 (peptide)
chain: CARLRRSKRCAGNASASA
B20: FS-916 (peptide)
chain: CARLRRQKKGAGNASASA
B21: FS-2717 (peptide)
chain: CARLRRSNYFAGNASASA
B22: FS-2280 (peptide)
chain: CARLRRSLPPAGNASASA
B23: FS-3161 (peptide)
chain: CARLRRSGRCAGNASASA
B24: FS-2352 (peptide)
chain: CARLRRSLSPAGNASASA
B25: HC1043 (peptide)
chain: CAMWNFISGIAGNASASA
B26: HC427 (peptide)
chain: CADTDVFVLNAGNASASA
B27: HC1560 (peptide)
chain: CAKRVYYLTRAGNASASA
B28: FS-2234 (peptide)
chain: CARRRRSILFAGNASASA
B29: FS-2795 (peptide)
chain: CARRRRSISRAGNASASA
B30: FS-2599 (peptide)
chain: CARRRRSSVFAGNASASA
B31: FS-2518 (peptide)
chain: CARRRRSSKRAGNASASA
B32: HC691 (peptide)
chain: CAIVSTAAQTAGNASASA
B33: HC96 (peptide)
chain: CAVVCTSMSYAGNASASA
B34: HC53 (peptide)
chain: CATTPESGSWAGNASASA
B35: HC2477 (peptide)
chain: CASTPCSAHLAGNASASA
B36: HC139 (peptide)
chain: CAEVVQSTWVAGNASASA
B37: HC509 (peptide)
chain: CAVDVQYLYGAGNASASA
B38: HC601 (peptide)
chain: CAHPTLVFDIAGNASASA
B39: FS-3066 (peptide)
chain: CARRRRSIQNAGNASASA
B40: HC1290 (peptide)
chain: CALVAEEDERAGNASASA
B41: HC915 (peptide)
chain: CASGMFDSSVAGNASASA
B42: FS-780 (peptide)
chain: CAGEMRKKRYAGNASASA
B43: FS-25 (peptide)
chain: CAESGRGKRYAGNASASA
B44: HC1796 (peptide)
chain: CAGEMEECSQAGNASASA
B45: FS-765 (peptide)
chain: CAESIRMKRYAGNASASA

Target: furin, P09958
Test: furin cleavage Z-score vs untreated control; higher = more cleavage, active = 3.5 or more, inactive = 1 or less, 8 variable residues between constant flanks
How it was run: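 Read counts from sequencing released DNA gave abundance for each bead-bound 8-mer peptide–cDNA fusion cut by purified furin over 7.5, 15 or 30 min. The cleavage Z-score compares log counts with furin-free reactions after lowess adjustment and median absolute deviation scaling.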
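Also: purified furin at 1:10 enzyme:substrate in 50 mM HEPES pH 7.5.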

furin, P09958, sequence (P09958 whole entry): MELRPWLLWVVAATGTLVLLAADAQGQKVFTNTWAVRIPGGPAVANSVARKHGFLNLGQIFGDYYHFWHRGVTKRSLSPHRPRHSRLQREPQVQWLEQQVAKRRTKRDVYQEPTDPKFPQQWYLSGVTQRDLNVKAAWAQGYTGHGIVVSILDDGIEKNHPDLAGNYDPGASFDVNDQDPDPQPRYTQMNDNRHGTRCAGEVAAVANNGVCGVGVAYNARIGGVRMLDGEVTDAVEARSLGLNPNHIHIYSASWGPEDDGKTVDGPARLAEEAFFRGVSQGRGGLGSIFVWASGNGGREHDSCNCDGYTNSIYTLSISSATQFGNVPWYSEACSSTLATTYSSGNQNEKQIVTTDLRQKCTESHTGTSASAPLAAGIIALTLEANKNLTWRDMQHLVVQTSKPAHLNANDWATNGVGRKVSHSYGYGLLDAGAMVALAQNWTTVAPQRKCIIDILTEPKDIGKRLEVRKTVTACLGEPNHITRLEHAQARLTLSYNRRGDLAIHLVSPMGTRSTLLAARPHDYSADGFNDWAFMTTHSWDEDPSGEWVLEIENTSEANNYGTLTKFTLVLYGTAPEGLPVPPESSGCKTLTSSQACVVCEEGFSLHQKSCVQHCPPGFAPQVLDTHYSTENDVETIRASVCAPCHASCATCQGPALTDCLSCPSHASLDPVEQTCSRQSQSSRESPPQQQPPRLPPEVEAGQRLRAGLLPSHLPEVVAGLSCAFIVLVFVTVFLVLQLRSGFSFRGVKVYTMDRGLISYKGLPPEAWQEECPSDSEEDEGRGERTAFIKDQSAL

Sequence	furin cleavage Z-score (7.5 min)	furin cleavage Z-score (15 min)	furin cleavage Z-score (30 min)
B1	-0.228 (inactive)	0.612 (inactive)	-0.215 (inactive)
B2	0.318 (inactive)	1.08	-0.18 (inactive)
B3	6.9 (active)	7.63 (active)	9.8 (active)
B4	4.24 (active)	6.29 (active)	5.68 (active)
B5	1.18	3.3	4.48 (active)
B6	-0.767 (inactive)	-0.792 (inactive)	0.507 (inactive)
B7	-0.384 (inactive)	0.819 (inactive)	-0.778 (inactive)
B8	7.22 (active)	9.82 (active)	7.94 (active)
B9	0.467 (inactive)	1.13	1.17
B10	-0.38 (inactive)	-0.666 (inactive)	-0.468 (inactive)
B11	-0.102 (inactive)	1.44	0.372 (inactive)
B12	-0.204 (inactive)	1.25	-0.396 (inactive)
B13	0.962 (inactive)	-0.0897 (inactive)	1.67
B14	-0.304 (inactive)	0.383 (inactive)	-0.263 (inactive)
B15	-0.161 (inactive)	-0.192 (inactive)	2.81
B16	-0.835 (inactive)	0.0271 (inactive)	-0.684 (inactive)
B17	0.00727 (inactive)	-1.4 (inactive)	-0.526 (inactive)
B18	-0.934 (inactive)	-0.994 (inactive)	-0.54 (inactive)
B19	2.93	1.58	3.77 (active)
B20	-0.934 (inactive)	-1.47 (inactive)	-0.511 (inactive)
B21	0.785 (inactive)	3.14	4.28 (active)
B22	7.15 (active)	6.52 (active)	7.39 (active)
B23	3.21	-0.166 (inactive)	3.48

Sequence	furin cleavage Z-score (7.5 min)	furin cleavage Z-score (15 min)	furin cleavage Z-score (30 min)
B24	10.8 (active)	9.04 (active)	8.19 (active)
B25	-0.76 (inactive)	-0.163 (inactive)	1.37
B26	-0.554 (inactive)	-0.537 (inactive)	-1.25 (inactive)
B27	2.27	0.852 (inactive)	-0.874 (inactive)
B28	5.15 (active)	6.77 (active)	8.96 (active)
B29	6.77 (active)	7.84 (active)	8.25 (active)
B30	6.51 (active)	7.07 (active)	8.27 (active)
B31	4.4 (active)	5.93 (active)	5.04 (active)
B32	-1.17 (inactive)	-1.15 (inactive)	-1.22 (inactive)
B33	1.17	-0.0848 (inactive)	0.455 (inactive)
B34	-0.759 (inactive)	-0.574 (inactive)	-0.54 (inactive)
B35	0.591 (inactive)	0.749 (inactive)	-1.42 (inactive)
B36	-1.19 (inactive)	-0.568 (inactive)	-0.254 (inactive)
B37	-0.528 (inactive)	0.269 (inactive)	0.219 (inactive)
B38	-0.391 (inactive)	-1.13 (inactive)	-0.764 (inactive)
B39	7.74 (active)	10.2 (active)	7.21 (active)
B40	-0.68 (inactive)	-1.05 (inactive)	-0.546 (inactive)
B41	-1.55 (inactive)	-0.578 (inactive)	-0.341 (inactive)
B42	8.98 (active)	11.5 (active)	11.2 (active)
B43	2.19	4.19 (active)	6.23 (active)
B44	-0.269 (inactive)	1.03	0.391 (inactive)
B45	10.4 (active)	10.9 (active)	9.17 (active)
